Test results from PubChem BioAssay (Tox21).
Unmarked numbers belong to inactive results. A call without a number means that no potency is given here. Calls of active or inactive are those of the source. Calls come from the whole dose curve; as a rule, active = well fitted curve in the direction sought with a large enough effect in the repeat runs; inconclusive = weak or mixed curves; inactive = flat fitted curve, though single readings scatter.

Test: qHTS assay to test for compound auto fluorescence at 460 nm (blue) in HEK293 cell free culture (AID 720681)
Details: cell-free medium, autofluorescence 405/460 nm (blue); series mostly up to 91.3 µM
Summary of the method: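 Test compounds were pinned into cell-free culture medium (DMEM with 10% FBS) and fluorescence was read directly at Ex/Em 405/460 nm. Signals were expressed as fluorescence equivalents of triamterene, with DMSO vehicle as control.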
For CN(C)CC[C@@H](c1ccc(Br)cc1)c1ccccn1, the Potency was “inactive”. In the case of O=C(O)/C=C/c1cnc[nH]1, the Potency is reported as “inactive”. In the case of Cc1occc1S, the Potency is reported as “inactive”. With CC(C)CCCCCCOC(=O)c1ccc(C(=O)OCCCCCCC(C)C)c(C(=O)OCCCCCCC(C)C)c1 the Potency was “inactive”. For CCN(CC)CCOc1ccc2c(c1)C(=O)c1cc(OCCN(CC)CC)ccc1-2, the Potency was “inactive”. For CC(=O)OCCc1ccccc1, the Potency was “inactive”. Work on O=C(O)COC(=O)Cc1ccccc1Nc1c(Cl)cccc1Cl yielded a fluorescence, % of fluorescent control of 0.0686% [at 18.6 µM]. For Oc1ccc(Cc2ccccc2)cc1, the Potency was “inactive”. With NC1CCN(c2nc3c(cc2F)c(=O)c(C(=O)O)cn3-c2ccc(F)cc2F)C1 (stereo not drawn) the Potency was “inactive”. For CC(C)c1ccc2c(C(C)C)cc(C(C)C)c(S(=O)(=O)O)c2c1, the Potency was “inactive”. With CCN1CCC[C@H]1CNC(=O)c1c(OC)ccc(Br)c1OC the Potency was “inactive”. In the case of O=CNc1ccccc1, the Potency is reported as “inactive”. With Cc1cccc(Oc2ccccc2)c1 the Potency was “inactive”. For O=C(O)[C@@H]1[C@H]2C[C@H]3c4[nH]c5ccccc5c4CCN3C[C@@H]2CC[C@@H]1O, the fluorescence, % of fluorescent control was 4.98% [at 18.6 µM]. In the case of O=c1c2ccccc2nnn1CCl, the Potency is reported as “inactive”. In the case of C[C@@H](C1=C(CCN(C)C)Cc2ccccc21)c1ccccn1, the Potency is reported as “inactive”. CC(=O)N(O)CCCCCNC(=O)CCC(=O)N(O)CCCCCNC(=O)CCC(=O)N(O)CCCCCN showed a fluorescence, % of fluorescent control of 0.0573% [at 18.6 µM]. For CCN(CC)CCOC(=O)C1(c2ccccc2)CCCC1, the Potency was “inactive”. With COc1cc(C(C)(C)C)c(O)c(C(C)(C)C)c1 the Potency was “inactive”. In the case of Cc1ccccn1, the Potency is reported as “inactive”. In the case of CCOc1ccc(NC(=O)CC(C)=O)cc1, the Potency is reported as “inactive”. With CC(=O)/C=C/C1C(C)=CCCC1(C)C (stereo not drawn) the Potency was “inactive”. In the case of CCCCOC(=O)/C=C\C(=O)OCCCC, the Potency is reported as “inactive”. With N#CCCNCCC#N the Potency was “inactive”. For CCCOc1ccc2nc(NC(=O)OC)[nH]c2c1, the Potency was “inactive”. With O=C1c2cccc(O)c2C(=O)c2c(O)cc(CO)cc21 the Potency was “inactive”. With CCOC(=O)C1=NN(c2ccccc2)C(=O)C1 the Potency was “inactive”. With CC(=O)SCc1ccco1 the Potency was “inactive”. In the case of Cc1ccccc1N=Nc1ccc(N=Nc2c(O)ccc3ccccc23)c(C)c1, the Potency is reported as “inactive”. In the case of CN(C(=O)CCCOc1ccc2[nH]c(=O)ccc2c1)C1CCCCC1, the Potency is reported as “inactive”. Compound CCN(CC)C(C)CN1c2ccccc2Sc2ccccc21 (stereo not drawn) has a fluorescence, % of fluorescent control of -0.0592% [at 18.6 µM]. With Cc1ccc(C(=O)C(C)CN2CCCCC2)cc1 (stereo not drawn) the Potency was “inactive”. In the case of O=C(O)Cn1c(C(=O)Nc2nc(-c3ccccc3Cl)cs2)cc2ccccc21, the Potency is reported as “inactive”.
